Assay outcomes (PubChem BioAssay)
An excerpt weighted towards active compounds, which were near 2.4% of everything screened.
TLR9-MyD88 block: blocks human TLR9 binding to MyD88 | Q9NR96+Q99836 | CHO BLA complementation TLR9-MyD88, CCF4 FRET ratio | inhibition, % at 4.98 µM | hit rate 0.21% among 340,000 | AID 504734;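 active = inhibition above the mean over all tested compounds plus 3 SD, cut at about 21% in these data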;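 also: 0% = DMSO only wells and 100% = clavulanate BLA inhibitor control wells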
CRFBP-R2 block: antagonists of CRF-binding protein/CRF-R2 receptor complex; hit rate 0.59% among 350,000; HEK293 CRF-R2/CRF-BP, CRF-induced calcium fluorescence; AID 588475; inhibition, % at 11.8 µM;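 active = inhibition of the ligand-induced calcium signal above about 50% at the single tested concentration, limit read from the data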
HTR2A ag: agonists of mouse serotonin 5-HT2A receptor (HTR2A); CHO-K1 mHTR2A beta-arrestin complementation, luminescence; percent of 30 µM serotonin response; P35363; hit rate 0.66% among 360,000; activation, % at 7.6 µM;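 active = activation above a run cutoff, the mean activation of all tested compounds plus 3 SD, cut at about 14% in these data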;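 also: 0% = plate median of compound wells and 100% = 30 µM serotonin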
NOD2-RIPK2 inh: NOD2-RIPK2 protein interaction inhibition; CHO BLA complementation NOD2-RIPK2, CCF4 ratio; hit rate 0.38% among 360,000; AID 624267; inhibition, % at 4.98 µM; in the data active = inhibition above about 21%;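 also: 0% = vehicle only and 100% = reference blocker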
Target sequence (O43353 whole entry, looked up): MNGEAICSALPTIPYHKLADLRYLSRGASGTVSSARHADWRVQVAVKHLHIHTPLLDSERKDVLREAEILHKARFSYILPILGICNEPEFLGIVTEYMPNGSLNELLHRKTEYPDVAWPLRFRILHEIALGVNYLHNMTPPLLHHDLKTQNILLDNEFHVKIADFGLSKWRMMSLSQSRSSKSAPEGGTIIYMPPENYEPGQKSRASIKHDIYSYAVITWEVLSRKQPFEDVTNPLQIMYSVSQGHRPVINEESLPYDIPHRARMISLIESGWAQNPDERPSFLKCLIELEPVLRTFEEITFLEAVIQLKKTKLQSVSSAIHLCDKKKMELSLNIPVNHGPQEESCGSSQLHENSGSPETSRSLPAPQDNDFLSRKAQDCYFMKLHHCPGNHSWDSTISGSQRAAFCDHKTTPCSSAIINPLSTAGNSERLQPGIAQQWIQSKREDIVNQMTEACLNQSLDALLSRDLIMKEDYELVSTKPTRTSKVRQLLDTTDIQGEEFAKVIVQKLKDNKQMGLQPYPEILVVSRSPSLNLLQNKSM
TLR4 MyD88 comp: TLR4-MyD88 interaction inhibition in cells. inhibition, % at 8.4 µM. HeLa CL3-4 TLR4/MyD88 BLA complementation, FRET ratio. O00206+Q99836. AID 861. hit rate 0.18% among 200,000; in the data active = inhibition above about 25%;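 also: 0% = vehicle and 100% = reference inhibitor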
ABHD5-PLIN5 inh: inhibitors of human ABHD5-perilipin-5 interaction; Q00G26+Q8WTS1; Split G. princeps luciferase complementation, luminescence, 4 h; inhibition, % at 4 µM; hit rate 0.78% among 360,000;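 active = inhibition above the mean inhibition across every tested compound plus 3 SD, cut at about 22% in these data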;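 also: 0% = DMSO only wells and the 100% control is not disclosed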
ABHD5 PLIN5 conf: confirmation of human ABHD5-PLIN5 interaction inhibitors. shares compounds with ABHD5-PLIN5 inh. biochemical ABHD5-PLIN5 interaction, luminescence. inhibition, % at 4 µM. hit rate 67% among 2,200; in the data active = inhibition above about 23%;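 also: 0% = DMSO vehicle wells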
HNF4 counter: counter-screen for ABHD5-PLIN5 inhibitors: HNF4 split-luciferase; shares compounds with ABHD5-PLIN5 inh; HNF4 dimerization, luminescence, biochemical; inhibition, % at 4 µM; hit rate 77% among 2,200;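 active = mean inhibition across replicate wells exceeding the computed hit threshold, cut at about 13% in these data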;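 also: light from luciferase halves that rejoin when HNF4 fusion proteins dimerize; 0% = DMSO only wells and the 100% control is not given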
Active calls of the source: *; / = no result shown.

SMILES	TLR9-MyD88 block	CRFBP-R2 block	HTR2A ag	NOD2-RIPK2 inh	TLR4 MyD88 comp	ABHD5-PLIN5 inh	ABHD5 PLIN5 conf	HNF4 counter
Nn1c(SCC(=O)N2CCCC2)nnc1-c1cccs1	4	1	3	-15	/	4	/	/
COc1ccc(-c2nc3c(C)cc(Br)cn3c2Cc2ccc(C)cc2)cc1OC	/	/	-3	-7	/	-23	/	/
Cc1ccc(-c2cc(C(=O)Nc3ccccc3C(N)=O)c3ccccc3n2)o1	/	-6	3	1	/	43*	28*	28*
O=c1cc(O)cc2n1CCC2	/	/	0	-1	/	11	/	/
Fc1cccc(Cc2c(-c3ccco3)nc3c(Cl)cc(C(F)(F)F)cn23)c1	/	/	-10	-8	/	53*	70*	83*
COc1ccc(NC(=O)/C=C/c2ccc(C)o2)cc1S(=O)(=O)N1CCOCC1	4	6	0	-2	-7	23*	16	17*
CCc1c(C)sc(NC(=O)c2cccs2)c1C#N	0	-31	-4	-12	-2	24*	-7	-10
C#CCOCCOCCOCCNc1nc(N2CCOCC2)nc(N2CCN(C(=O)[C@H]([C@@H](C)CC)n3cc(CCCN=C(N)N)nn3)CC2)n1	-69	8	1	-7	2	-5	/	/
O=C(/C=C/c1ccccc1)/C=C/c1ccccc1	2	30	-2	13	7	74*	99*	92*
O=C1Nc2ccccc2C(=O)N(C2CCCC2)C1C(=O)NC1CC1 (stereo not given)	/	/	1	2	/	1	/	/
O=C(/C=C/c1ccccc1)c1ccccc1	1	2	5	-7	-5	35*	82*	76*
COC(=O)c1c(-c2ccc(OC)cc2)sc2cc3c(cc12)OCO3	-15	4	-3	-13	/	-9	/	/
CC(=O)Nc1cccc(C(=O)/C=C/c2ccc(C)cc2)c1	12	7	-7	-3	6	49*	87*	82*
CN(C)S(=O)(=O)c1cccc(NC(=O)COC(=O)/C=C/c2ccco2)c1	-5	-5	3	-2	-10	25*	22	27*
CC1=CC(C)(C)Nc2ccc(OC(=O)CN3C(=O)CCC3=O)cc21	-11	-8	-1	-3	0	80*	96*	33*
O=C(CSc1nn(-c2ccccc2)c(=S)s1)Nn1cnnc1	-10	10	10	-11	-4	3	/	/
C=C(C)COc1ccc(-c2[nH]ncc2Oc2ccc(OC)cc2)c(O)c1	4	39	3	2	/	-13	/	/
OC[C@@H]1CN(Cc2cccs2)C[C@H](n2cnc3c(NCc4ccc(F)cc4)ncnc32)O1	/	/	-6	-1	/	0	/	/
COc1cc(SC#N)ccc1N=Cc1c(C)[nH]n(-c2ccc(C)cc2C)c1=O	-1	5	0	-12	5	27*	38*	26*
COc1cc(CNC(C)(C)CO)cc(Br)c1OCc1ccc(Cl)cc1Cl	5	-98	-4	11	5	34*	20	4
O=S(=O)(c1ccc(OCC(O)CN2CCCC2)cc1)N1CCOCC1 (stereo not given)	5	14	-2	0	-11	5	/	/
COc1ccccc1/C=C/C(=O)NNC(=O)c1cc(C)oc1C	-4	4	8	-6	/	4	/	/
Cc1ccc(/C=C2/NC(=O)N(c3ccccc3)C2=O)o1	2	-5	-1	6	19	19	/	/
COc1ccc(C=C(C(C)=O)C(=O)c2ccccc2)cc1	/	/	-7	-11	/	40*	52*	43*
Cc1ccc(C2C=CC(C#N)=CN2Cc2ccccc2)cc1 (stereo not given)	/	/	-11	3	/	-3	/	/
